Experimental data: a collection of fitness landscapes (doi:10.1016/j.celrep.2020.107928)
Over roughly 81,000 sequences, “one-hybrid fitness for binding NBS DNA” has its median near -0.1; the highest 2% begin near 0.36. The full list was thinned out, with the highest values kept by preference.

B1: Caulobacter ParB omega fusion; a variant is named by its letters at X, in order, B8GW30 (parent)
chain: MESVVVGEPGMSEGRRGLGRGLSALLGEVDAAPAQAPGEQLGGSREAPIEILQRNPDQPRRTFREEDLEDLSNSIREKGVLQPILVRPSPDTAGEYQIVAGERAWRAAQRAGLKTVPIMVRELDDLAVLEIGIIENVQRADLNVLEEALSYKVLMEKFERTQENIAQTIGKSXSHVANXMRLLXLPDEVQSYLVSGELTAXHARAIAAAADPVALAKQIIEGGLSVRETEALARKAPNLSAGKSKGGRPPRVKDTDTQALESDLSSVLGLDVSIDHRGSTGTLTITYATLEQLDDLCNRLTRGI

Variants of: B1
Experiment: one-hybrid fitness for binding NBS DNA (the Noc-binding site; scaled: cognate 1, non-cognate 0); higher = stronger binding
Conditions: with NBS DNA site
Summary of the method: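 In E. coli USO, a HIS3 reporter with its site placed 19 bp from the promoter was used to select Caulobacter ParB variants randomised at four specificity codons. Growth lasted 48 hours at 37°C on histidine-free M9 containing 0.1 mM IPTG and 5 mM 3-AT. Fitness was taken as the log change in variant-to-wild-type read ratio from Illumina sequencing of pre- and post-selection plasmids, rescaled between the non-cognate and cognate sites.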

one-hybrid fitness for binding NBS DNA, 0.261:
QKRP

one-hybrid fitness for binding NBS DNA, 0.392:
QKLS

one-hybrid fitness for binding NBS DNA, 0.258:
QKRF

one-hybrid fitness for binding NBS DNA, 0.465:
QKGS

one-hybrid fitness for binding NBS DNA, 0.445:
QCKN

one-hybrid fitness for binding NBS DNA, 0.511:
QRVA

one-hybrid fitness for binding NBS DNA, 0.241:
QKSH

one-hybrid fitness for binding NBS DNA, 0.298:
QCVA

one-hybrid fitness for binding NBS DNA, 0.521:
QKDH

one-hybrid fitness for binding NBS DNA, 0.449:
QKSS

one-hybrid fitness for binding NBS DNA, 0.359:
QSKN

one-hybrid fitness for binding NBS DNA, 0.201:
QIHA

one-hybrid fitness for binding NBS DNA, 0.306:
RRAM

one-hybrid fitness for binding NBS DNA, 0.422:
QCHA

one-hybrid fitness for binding NBS DNA, 0.329:
RIQT

one-hybrid fitness for binding NBS DNA, 0.228:
QKGH

one-hybrid fitness for binding NBS DNA, 0.757:
RRAR

one-hybrid fitness for binding NBS DNA, 0.275:
QSHA

one-hybrid fitness for binding NBS DNA, 0.426:
RYGS

one-hybrid fitness for binding NBS DNA, 0.437:
RYSS

one-hybrid fitness for binding NBS DNA, 0.497:
RYNS

one-hybrid fitness for binding NBS DNA, 0.301:
QKRI
QIFR

one-hybrid fitness for binding NBS DNA, 0.629:
QRHA

one-hybrid fitness for binding NBS DNA, 0.441:
RYHS

one-hybrid fitness for binding NBS DNA, 0.331:
QLKQ

one-hybrid fitness for binding NBS DNA, 0.243:
RHIT

one-hybrid fitness for binding NBS DNA, 0.365:
QLKN

one-hybrid fitness for binding NBS DNA, 0.286:
QKNH

one-hybrid fitness for binding NBS DNA, ≤ 0.2:
SLNQ
VERV
NEQT
RMDV
RYAC
YPLD
IQMR
GWLS
GWLP
QKLD
QKSP
YTAV
HGTI
VPLE
AYGD
RKKE
KHKY
QKDD
QKGD
MPKT
RGWG
DTNG
IIGR
VAWT
RYQD
RYSH
RYQH
RYRN
RYSG
RYSN
RYRD
RYSC
MMDT
HANR
IMHC
VAPN
GWLG
KQKS
FLVG
LDND
SIIL
AHHA
SHVW
CFRT
RYND
RYWS
RYDS
RYHD
RYIS
RYCH
RYCP
RYHN
EYQC
PEMV
LCRH
YRHS
RYGD
RYHG
RYHQ
RYGN
RYQY
RYGC
RYQF
RYGF
TIRS
SHCW
PSRV
QMAC
DGSR
HLCR
TSRL
VDPI
VKWG
NFAR
TAGV
NERC
VQTI
RMTM
VKPG
MIPC
QIAH
QSAH
QPAR
QSAD
QEAR
PIRY
TWMC
IDTL
TIIR
NVDM
SALS
QLVS
QLKD
QPKN
QLVH
QLVN
QLKP
HLWL
WMPR
DMKY
PLDP
TIRA
EGSN
LRCP
GCSF
HDFR
DATM
TSVL
CRHF
RDQT
RAQP
RHPT
RAQC
CHYG
ASMD
FIRR
MIQP
RPQT
DRKA
QPVA
NRKA
TSKG
PRAV
TDDT
IQLF
LTEG
QNDR
QNVR
QNKN
MEGC
QPHA
ADPD

one-hybrid fitness for binding NBS DNA, 0.397:
QIAR

one-hybrid fitness for binding NBS DNA, 0.284:
RKSA

one-hybrid fitness for binding NBS DNA, 0.452:
RYST

one-hybrid fitness for binding NBS DNA, 0.579:
QKRH

one-hybrid fitness for binding NBS DNA, 0.203:
QNYR

one-hybrid fitness for binding NBS DNA, 0.357:
RRAG

one-hybrid fitness for binding NBS DNA, 0.242:
RFQT

one-hybrid fitness for binding NBS DNA, 0.45:
RYHT

one-hybrid fitness for binding NBS DNA, 0.643:
QCAR

one-hybrid fitness for binding NBS DNA, 0.572:
RYRS

one-hybrid fitness for binding NBS DNA, 0.728:
RRFR

one-hybrid fitness for binding NBS DNA, 0.371:
RYYS

one-hybrid fitness for binding NBS DNA, 0.373:
RYGT

one-hybrid fitness for binding NBS DNA, 0.487:
QLKH

one-hybrid fitness for binding NBS DNA, 0.39:
RHQT

one-hybrid fitness for binding NBS DNA, 0.573:
QLKS

one-hybrid fitness for binding NBS DNA, 0.404:
GWLI

one-hybrid fitness for binding NBS DNA, 0.268:
QKRD

one-hybrid fitness for binding NBS DNA, 0.692:
QRKA

one-hybrid fitness for binding NBS DNA, 0.287:
RHYT

one-hybrid fitness for binding NBS DNA, 0.381:
RYQT

one-hybrid fitness for binding NBS DNA, 0.677:
QKRS

one-hybrid fitness for binding NBS DNA, 0.418:
RSQT

one-hybrid fitness for binding NBS DNA, 0.33:
RHLT

one-hybrid fitness for binding NBS DNA, 0.28:
QKHA

one-hybrid fitness for binding NBS DNA, 0.386:
RYQS

one-hybrid fitness for binding NBS DNA, 0.395:
RYCS
RAQT

one-hybrid fitness for binding NBS DNA, 0.439:
QNRR

one-hybrid fitness for binding NBS DNA, 0.526:
QSAR

one-hybrid fitness for binding NBS DNA, 0.504:
QNKR

one-hybrid fitness for binding NBS DNA, 0.513:
RCQT

one-hybrid fitness for binding NBS DNA, 0.583:
RHRT

one-hybrid fitness for binding NBS DNA, 0.246:
QKLH
